KAT2A inh: inhibitors of human GCN5L2 histone acetyltransferase. GCN5L2 HAT assay, ThioGlo1 CoA-SH fluorescence. Potency, µM (top dose mostly 58.9 µM), most hits filed as inhibitors. actives 0.21% (n = 390,000)
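Titration-based screen in which CoA formation is detected via maleimide probe ThioGlo1 (50uM) turning fluorescent on thiol reaction; substrates H3(1-25) 75uM and acetyl-CoA 70uM, GCN5L2 20nM, 20 min incubation at room temperature.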
PLK1 PBD inh: blocks phosphopeptide binding to human PLK1 polo-box domain | P53350 | Plk1 PBD binding of FITC phosphopeptide, fluorescence polarization | Potency, µM, usual class: inhibitors | actives 2.8% (n = 360,000) | AID 720504; note: series mostly up to about 57 µM; nearly all actives have a fitted effect of over 65% in size
Target sequence (P53350 whole entry, looked up, the tested form may be a part): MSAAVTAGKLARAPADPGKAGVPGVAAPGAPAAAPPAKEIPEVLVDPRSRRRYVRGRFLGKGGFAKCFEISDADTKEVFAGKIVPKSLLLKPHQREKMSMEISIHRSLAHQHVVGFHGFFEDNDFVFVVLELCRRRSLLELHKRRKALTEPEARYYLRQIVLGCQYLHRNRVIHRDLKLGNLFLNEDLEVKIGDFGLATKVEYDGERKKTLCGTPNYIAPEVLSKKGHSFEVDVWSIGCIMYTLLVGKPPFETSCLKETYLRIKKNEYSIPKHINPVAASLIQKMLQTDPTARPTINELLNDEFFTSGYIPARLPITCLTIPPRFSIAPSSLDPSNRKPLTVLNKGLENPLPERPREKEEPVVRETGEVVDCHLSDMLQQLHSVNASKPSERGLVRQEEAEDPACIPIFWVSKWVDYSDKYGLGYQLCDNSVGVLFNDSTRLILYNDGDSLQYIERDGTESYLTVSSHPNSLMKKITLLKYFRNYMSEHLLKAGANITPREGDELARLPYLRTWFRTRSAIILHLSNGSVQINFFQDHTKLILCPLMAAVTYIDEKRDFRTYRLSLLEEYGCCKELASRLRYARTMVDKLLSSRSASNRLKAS
VDR inh: inhibitors of human vitamin D receptor. P11473. VDR-SRC2-3 peptide fluorescence polarization, 2 h. Potency, µM, hits mostly inhibitors. actives 0.93% (n = 400,000). AID 504847
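The screen uses fluorescence polarization to detect compounds that interfere with recruitment of the SRC2-3 coactivator peptide to VDR; plates are read after 2 h at room temperature.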
TDP1 inh: inhibitors of human tyrosyl-DNA phosphodiesterase TDP1 | recombinant TDP1, AlphaScreen DNA substrate cleavage | Q9NUW8 | Potency, µM (highest dose often 130 µM), usual class: inhibitors | actives 0.28% (n = 350,000); note: nearly all actives have a fitted effect of over 40% in size
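AlphaScreen read-out: signal falls as enzyme removes the 3' tyrosine-FITC from a 5'-biotinylated DNA oligo (15 nM, 5 min, RT). Enzyme was E. coli-made recombinant Tdp1 at 1 nM, exposed to compound for 15 min beforehand; beads 10 ug/ml, 10 min.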
DT40 TDP1 no CPT: qHTS for Inhibitors of human tyrosyl-DNA phosphodiesterase 1 (TDP1): qHTS in cells in absence of CPT. DT40 Tdp1-/- hTDP1 cells, no CPT, ATP luminescence, 48 h. Potency, µM (top dose mostly 46.2 µM), hits mostly inhibitors. actives 15% (n = 420,000). AID 686978, 2013; note: nearly all actives have a fitted effect of over 55% in size
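Growth of hTDP1-complemented DT40 Tdp1-knockout cells is measured by ATP luminescence after at least 48 hr compound exposure at 37 °C, with DMSO substituting for the 20 nM CPT used in the parallel screen.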
TDP1 cell CPT: growth inhibition of DT40 Tdp1-/-;hTDP1 cells with camptothecin (screen for TDP1 inhibitors). chicken DT40 Tdp1-/-;hTDP1 cells + 20 nM CPT, ATP luminescence, 48 h. Potency, µM (titrated, usually from 46.2 µM), most hits filed as inhibitors. actives 12% (n = 420,000); note: nearly all actives have a fitted effect of over 55% in size
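Chicken DT40 Tdp1-/- cells complemented with human TDP1, 400 cells/well, exposed to compounds plus 20 nM camptothecin for at least 48 h at 37 C; viability read as ATP content by CellTiter-Glo luminescence.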
Numbers stand for hits; – = inactive; ? = inconclusive; · = no result given; [ ] = remark or other dose. In the library only some 18% were active in any assay of this set; here they are far more common. Calls come from the whole dose curve; as a rule, active = well fitted curve in the direction sought with a large enough effect; inconclusive = small, poorly fitted or top-dose-only effect, or another doubt; inactive = no such curve, though single readings can be large; an effect the other way counts as inactive or inconclusive.

SMILES | KAT2A inh | PLK1 PBD inh | VDR inh | TDP1 inh | DT40 TDP1 no CPT | TDP1 cell CPT
C#CCn1c(=NC(=O)c2ccc(Br)s2)sc2cc(NC(C)=O)ccc21 | – | – | – | – | – | –
CCCCCc1cc(=O)oc2c(C(CCN3CCCCC3)c3cc(OC)c(OC)c(OC)c3)c(OC)cc(OC)c12 (stereo not given) | – | – | – | – | ? | ?
Fc1ccccc1-n1ncc2c1ncn1nc(Cc3ccccc3)nc21 | – | · | – | – | – | –
COc1ccc2[nH]c(=O)c(CN(CC3CCCO3)C(=S)Nc3cccc(C)c3)cc2c1 (stereo not given) | – | – | – | · | ? | ?
O=C(N/N=C/c1cccnc1)c1cc(-c2ccc(Cl)cc2)nc2ccccc12 | · | – | – | · | 8.2µM | ?
COc1cc(SC)ccc1C(=O)Nc1ccc(OCC(=O)N2CCOCC2)cc1 | – | – | ? | – | ? | –
Cc1ccc(NC(=O)c2cc(S(=O)(=O)N3CCC4(CC3)OCCO4)ccc2F)cc1Cl | – | · | – | – | 15µM | 8.2µM
O=C1C=CC(=O)N1c1ccc2c(c1)Cc1cc(F)ccc1-2 | · | ? | ? | · | 2.1µM | 1.6µM
Cn1c(NCc2ccco2)nc2c1c(=O)n(Cc1ccc(Br)cc1)c(=O)n2C | – | – | – | – | ? | ?
Cc1c(C(=O)C(=O)NCc2cccs2)c2ccccc2n1C | – | – | – | – | – | –
Cc1cc(=O)c(C(=O)N(C)CCc2ccccn2)c2n1-c1ccccc1SC(c1ccsc1)C2 (stereo not given) | · | · | · | · | – | –[9.04 µM]
COc1ccc(Cl)cc1NC(=O)COC(=O)CCCC1=NS(=O)(=O)c2ccccc2N1 | – | – | – | – | – | –
CCCCNc1ccc(C(F)(F)F)cc1S(=O)(=O)NCCc1ccc(F)cc1 | – | – | – | – | 6.5µM | 18µM
CCc1ccc(NC(=O)CSc2nc3ccccc3c(=O)n2CCCN2CCC(C)CC2)cc1 | – | – | – | – | 23µM | ?
COc1ccc(OC)c(CN2C(=O)c3ccccc3C2c2nnnn2Cc2ccccc2)c1 (stereo not given) | · | – | · | · | 20.6µM | ?
C=C(C)c1ccc(C(C)(C)NC(=O)N(Cc2ccccc2)Cc2ccco2)cc1 | – | – | – | – | 16µM | 18µM
Cc1c(C(=O)NCC2(c3ccccc3)CCOCC2)cnn1-c1nccc(-c2ccco2)n1 | · | · | · | · | – | ?
CC1CCC(NC(=O)Cn2ncc3c4ccccc4n(Cc4ccc(F)cc4)c3c2=O)CC1 (stereo not given) | – | · | – | – | ? | ?
Nc1c(Cl)ncnc1NCc1cccnc1 | – | – | – | · | ? | –
Cc1cc(C)cc(NC(=O)N2CCN3CCCCC3C2)c1 (stereo not given) | – | · | – | – | – | –
COc1ccc(N2CC(C(=O)Nc3cc(C(F)(F)F)ccc3N3CCCC3)CC2=O)c(OC)c1 (stereo not given) | – | – | – | – | 23.1µM | ?
COC(=O)c1ccc(C(NC(=O)OCc2ccccc2)/C(=C/[C@@H](C)C(=O)NCc2cc(F)cc(F)c2)c2cccnc2)cc1 (stereo not given in full) | · | · | · | – | · | ·
C[C@@H](C(=O)N[C@@H](CO)Cc1ccccc1)[C@H]1C[C@]1(C)[C@H](NC(=O)OCc1ccccc1)c1ccccc1 | · | · | · | – | · | ·
O=C(CSc1nnc(-c2ccccc2F)n1C1CC1)N1CCCC1 | · | – | · | · | – | –
O=C(COC(=O)CN1C(=O)C(=O)c2ccccc21)OCN1C(=O)c2ccccc2C1=O | – | – | – | – | ? | ?
SMILES | KAT2A inh | PLK1 PBD inh | VDR inh | TDP1 inh | DT40 TDP1 no CPT | TDP1 cell CPT
Cc1nc2ccc(NS(=O)(=O)c3cccc([N+](=O)[O-])c3)cc2s1 | – | – | – | – | 15µM | 18µM
Cc1ccc(CNC(=O)c2oc3ccc(S(=O)(=O)N4CCC(C)CC4)cc3c2C)cc1 | – | · | – | – | 16µM | ?
COc1ccc(-n2c(=O)cnc3cnc(Oc4ccccc4)nc32)cc1 | – | · | – | · | ? | –
CC(C)[C@@H]1NC(=O)[C@H](CCCCN)NC(=O)[C@@H](Cc2c[nH]c3ccccc23)NC(=O)[C@H](Cc2ccc(O)cc2)NC(=O)[C@@H](NC(=O)[C@H](N)Cc2ccccc2)CSSC[C@@H](C(=O)N[C@@H](Cc2c[nH]c3ccccc23)C(N)=O)NC1=O | – | · | – | – | · | ·
O=C(Nc1ccc(Br)cn1)c1ccc(Br)s1 | – | – | – | · | 26µM | ?
C=C(C)CN=CC1(C)CCC(C)=CO1 (stereo not given) | · | – | – | · | 18µM | 16µM
Fc1ccc(NC(=S)Nc2cc(Cl)ccc2Cl)cc1 | – | – | – | – | ? | 5.8µM
O=C(CCS(=O)(=O)c1ccccc1)NNC(=O)CSc1ccccc1F | – | – | – | – | – | –
NC(=S)N/N=C1/CCSc2ccc3ccccc3c21 | – | ? | – | – | 2.59µM | 3.66µM
COc1ccc(NC(=O)CN(C)C(C)C(=O)NC(=O)NC2CCCCC2)cc1 (stereo not given) | – | – | – | – | – | ?
O=C(CCN1C(=O)/C(=C/c2ccccc2)SC1=S)N1CCCCCC1 | – | – | – | · | 20.6µM | 11.6µM
Cc1ccc(OCC(=O)Nc2cccnc2Cl)cc1C | – | – | – | · | – | –
CN(C)CCCN(C(=O)c1ccc(S(=O)(=O)N2CCCCCC2)cc1)c1nc2c(F)cc(F)cc2s1 | – | – | – | – | 16µM | ?
CS(=O)(=O)Nc1cccc2cccnc12 | – | – | – | – | 4.61µM | 4.61µM
CC(C)NC(=O)N(C)C[C@H]1Oc2c(NC(=O)Cc3ccccc3)cccc2C(=O)N([C@H](C)CO)C[C@@H]1C | – | 27µM | ? | – | – | –
NS(=O)(=O)c1ccc(CNC(=O)/C=C/c2cccc([N+](=O)[O-])c2)cc1 | – | – | – | – | – | –
COc1ccc2[nH]c(=O)c(CN(CCN3CCCC3)C(=O)Nc3ccccc3Cl)cc2c1 | – | – | – | – | ? | ?
O=C(CCS(=O)(=O)c1cccs1)Nc1ccc(C(=O)NC2CCN(Cc3ccccc3)CC2)cc1 | – | – | – | – | ? | ?
CCC1CN(CCNC(=O)C(C)(C)O)Cc2cc(OC)ccc2O1 (stereo not given) | · | · | · | · | – | –[9.04 µM]
CCn1c(SCC(=O)c2[nH]c(C)c(C(C)=O)c2C)nnc1-c1ccccc1 | – | – | – | – | 26µM | 23µM
O=C(Nc1cccc(C(F)(F)F)c1)c1cc2c(s1)-c1ccccc1OC2 | – | – | – | – | – | –

High-throughput results: PubChem BioAssay, National Center for Advancing Translational Sciences (NCATS)
